Experimental data from ChEMBL document CHEMBL1201862, “PubChem BioAssay data set” (2004).
Hit rate of the full screen: of about 400,000 compounds, about 2,100 (0.53%) were called active. Not shown: some 14% with an inconclusive outcome. No rule for the calls is given here. The entries come from a sample that favours actives as a whole.

The compounds below were run against Ataxin-2 (Homo sapiens) (UniProt Q99700) (assay: qHTS for Inhibitors of ATXN expression.).
Assay type: functional

Chain of Ataxin-2 (Homo sapiens) (Q99700 whole entry): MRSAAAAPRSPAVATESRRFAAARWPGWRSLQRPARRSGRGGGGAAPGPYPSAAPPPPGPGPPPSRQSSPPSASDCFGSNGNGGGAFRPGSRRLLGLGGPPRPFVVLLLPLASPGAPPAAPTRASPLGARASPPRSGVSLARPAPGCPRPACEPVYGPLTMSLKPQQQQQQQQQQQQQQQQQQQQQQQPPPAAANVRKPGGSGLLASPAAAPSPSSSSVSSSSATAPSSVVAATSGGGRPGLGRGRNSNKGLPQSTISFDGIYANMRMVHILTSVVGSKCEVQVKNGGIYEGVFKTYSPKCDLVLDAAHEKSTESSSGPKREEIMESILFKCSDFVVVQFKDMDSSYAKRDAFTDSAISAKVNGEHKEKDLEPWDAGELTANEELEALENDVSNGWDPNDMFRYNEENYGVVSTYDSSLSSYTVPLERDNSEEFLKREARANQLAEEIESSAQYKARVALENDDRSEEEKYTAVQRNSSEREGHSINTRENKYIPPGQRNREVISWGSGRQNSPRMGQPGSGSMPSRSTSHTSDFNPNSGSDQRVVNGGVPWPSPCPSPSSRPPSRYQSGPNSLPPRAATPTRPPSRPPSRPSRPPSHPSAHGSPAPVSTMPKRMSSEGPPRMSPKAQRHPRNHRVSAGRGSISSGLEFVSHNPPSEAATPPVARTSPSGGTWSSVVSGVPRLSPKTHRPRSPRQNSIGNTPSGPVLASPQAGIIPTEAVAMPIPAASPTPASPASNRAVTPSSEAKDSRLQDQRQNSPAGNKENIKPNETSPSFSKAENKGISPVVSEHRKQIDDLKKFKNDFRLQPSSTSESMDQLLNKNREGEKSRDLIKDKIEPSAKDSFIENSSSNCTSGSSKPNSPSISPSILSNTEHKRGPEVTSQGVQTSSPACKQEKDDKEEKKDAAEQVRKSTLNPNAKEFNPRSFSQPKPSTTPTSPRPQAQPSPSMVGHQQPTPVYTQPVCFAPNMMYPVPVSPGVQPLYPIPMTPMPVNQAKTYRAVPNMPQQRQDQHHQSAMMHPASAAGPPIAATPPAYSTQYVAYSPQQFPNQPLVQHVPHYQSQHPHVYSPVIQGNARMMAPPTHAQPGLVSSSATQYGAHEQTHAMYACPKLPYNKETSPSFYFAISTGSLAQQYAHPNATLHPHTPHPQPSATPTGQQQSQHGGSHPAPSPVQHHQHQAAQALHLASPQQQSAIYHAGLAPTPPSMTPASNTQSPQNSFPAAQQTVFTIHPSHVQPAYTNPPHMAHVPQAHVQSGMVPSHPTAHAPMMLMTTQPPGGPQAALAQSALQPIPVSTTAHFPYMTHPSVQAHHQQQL

SMILES | Potency
N=C1C=CC(=C(c2ccc(N)cc2)c2ccc(N)cc2)C=C1 | 28.2 µM (active)
COc1ccc(OCc2nc3ccccc3n2C(C)C)cc1 | inactive
Cc1cc(C(=O)N/N=C/c2cccnc2)c2ccccc2n1 | inactive
Cc1ccc(Cc2c(-c3ccco3)nc3ccc(Cl)cn23)cc1 | 25.1 µM (active)
CCOC(=O)N1C(=O)[C@@](c2ccc(Cl)cc2)(C(C)C)N1C(=O)OCC | 31.6 µM (active)
O=C(COC(=O)CCSc1ccc(Cl)cc1)NCc1ccccc1 | inactive
CCCc1cc(=O)oc2c(C)c(O)c(CN3CCCCC3)cc12 | inactive
CC(C)c1ccc(/C=C(\NC(=O)c2ccccc2)C(=O)NCCCn2ccnc2)cc1 | inactive
COc1ccc(CNCCC2(C(C)C)CCOC(C)(C)C2)cc1 (stereo not given) | inactive
CC1=CC(=Nc2c(C)n(C)n(-c3ccccc3)c2=O)C=C(C)C1=O | 35.5 µM (active)
O=C(NC1CCCCCC1)c1cc2c(=O)n3ccccc3nc2s1 | inactive
CCCCC1CCC(C(=O)OC(C)C(=O)Nc2ccc(NC(C)=O)cc2)CC1 (stereo not given) | inactive
O=C(N/N=C/c1sc2ccccc2c1O)c1cccc2ccccc12 | inactive
Cn1cc(CN2CCN(Cc3ccc4c(c3)OCO4)CC2)c(-c2ccccc2F)n1 | inactive
CCCOc1ccc(C(=O)NNC(=S)NC(=O)CC)cc1 | 31.6 µM (active)
Cc1cc2nc3ccc(N(C)C)cc3nc2cc1N | 25.1 µM (active)
c1cncc(Nc2c3ccccc3nc3ccccc23)c1 | inactive
CCOc1ccccc1-n1c(C)cc(C=O)c1C | inactive
CNc1nc(-c2ccccc2)cc(-c2ccccc2)n1 | inactive
O=C1N=C(N2CCCCC2)S/C1=C\c1ccc(Br)cc1 | inactive
Cc1cc(=O)oc2cc(O[C@@H]3O[C@H](CO)[C@H](O)[C@H](O)[C@H]3O)ccc12 | inactive
O=C1Nc2c(Br)cc(Br)c3cccc1c23 | inactive
COC(=O)Cc1c(C)c2cc3c(c(C)c2oc1=O)OCN(CCc1ccc(OC)cc1)C3 | inactive
Cc1ccc(CNc2nc(NCC3CC3)nc3ccsc23)c(C)c1 | 39.8 µM (active)
CCCNC1=C(N(C(C)=O)c2cccc(F)c2)C(=O)c2ccccc2C1=O | 31.6 µM (active)

SMILES | Potency
CCCCCCCCNCCS(=O)(=O)NCc1ccccc1 | 31.6 µM (active)
CN1CCN(c2ccc(-c3ccc4ccccc4n3)cc2)CC1 | inactive
CN1CCN(S(=O)(=O)c2ccc(NC(=O)COc3ccccc3)cc2)CC1 | inactive
OC[C@@H]1[C@@H](c2ccc(Cl)cc2)C(c2ccc(F)cc2)=NN1c1ccccc1 | inactive
Cc1c(CC(=O)NCCC(C)C)c(=O)oc2cc3c(cc12)CCC(C)(C)O3 | 39.8 µM (active)
O=C1[C@H](Cc2ccccc2)NCC=CC[C@@H](c2ccc(Cl)cc2)N1Cc1ccc(Cl)cc1 | 28.2 µM (active)
CCOc1cc(NC(=O)c2ccccn2)c(OCC)cc1NC(=O)c1ccc(OC)cc1 | inactive
COc1ccc(CN2COc3ccc4c(C)cc(=O)oc4c3C2)cc1 | inactive
CN1/C(=C\C(=O)c2cccc(S(=O)(=O)N3CCCCC3)c2)C(C)(C)c2ccccc21 | inactive
CSCCC(=O)N(C)CC1CCCN(CCc2cccc(C(F)(F)F)c2)C1 (stereo not given) | inactive
CCN1C/C(=C\c2cc(OC)c(OC)c(OC)c2)C2=NN(c3ccccc3)C(c3cc(OC)c(OC)c(OC)c3)C2C1 (stereo not given) | inactive
COc1ccc(Cl)cc1CNCCCSc1ncccn1 | inactive
COc1ccc(C2CC(c3ccc(C(F)(F)F)cc3)=NN2c2ccc(S(N)(=O)=O)cc2)cc1 (stereo not given) | inactive
Cc1ccc(C2C=C(c3ccccc3)Nc3nc(N4C(=O)CCC4=O)nn32)cc1 (stereo not given) | inactive
Cc1ccc(S(=O)(=O)NC(C(=O)Oc2ccc3c(C)c(Cl)c(=O)oc3c2)c2ccccc2)cc1 (stereo not given) | inactive
CN(C)c1ccc(/C=C2\CCCc3c2nc2ccccc2c3C(=O)O)cc1 | inactive
Cc1nn(CSc2c(F)c(F)c(F)c(F)c2F)c(C)c1[N+](=O)[O-] | inactive
C=CCN(CC=C)C(=S)NC(=O)c1ccc(-c2ccccc2)cc1 | 25.1 µM (active)
COc1ccc(COc2ncnc3ccc(Br)cc23)cc1F | inactive
COc1ccc(C2=NN(c3ccc(C(=O)O)cc3)C(c3ccc(OC)c(OC)c3)C2)cc1 (stereo not given) | inactive
CN(C)S(=O)(=O)c1ccc(Cl)c(NC(=O)COC(=O)CNS(=O)(=O)c2c(F)cccc2F)c1 | inactive
CCCc1ccc(C2Sc3ccccc3NC3=C2C(=O)c2ccccc23)cc1 (stereo not given) | 31.6 µM (active)
CCn1nc(NC(=O)Cc2ccc(OC)cc2)c2cc3cccc(C)c3nc21 | inactive
Cc1ccc(S(=O)(=O)N[C@@H](Cc2ccccc2)C(=O)N2CCC[C@@H]2C(=O)O)cc1 | inactive
CCOC(=O)CN1C(=O)CC(c2ccc([N+](=O)[O-])cc2)C1=O (stereo not given) | inactive

SMILES | Potency
CCOC(=O)CCc1c(C)c2cc3c(c(C)c2oc1=O)OCN(CCc1ccccc1OC)C3 | inactive
CC(C)CC(NS(=O)(=O)OCC(Cl)(Cl)Cl)c1ccccc1 (stereo not given) | 35.5 µM (active)
COc1ccc(Oc2ccc(/C=C/C(=O)c3ccc(O)cc3)cc2[N+](=O)[O-])cc1 | 28.2 µM (active)
CCCCc1c(-c2ccccc2OC)ncn1Cc1ccc(-c2ccccc2)cc1 | 22.4 µM (active)
CCOC(=O)c1ccc(NC(=O)N2C3CCCC2CC(NC(C)=O)C3)cc1 (stereo not given) | inactive
CCOC(=O)c1sc2nc(C)nc(Nc3ccc(OC)c(OC)c3)c2c1C | inactive
COc1ccc(C(=O)COC(=O)c2cncc(Br)c2)cc1 | inactive
CC(=O)Nc1ccc(S(=O)(=O)[N-]c2nc3ccccc3nc2-[n+]2ccc(NC(=O)c3ccccc3)cc2)cc1 | inactive
O=C(O)c1cccc(NC(=O)c2cc3cc(Br)cc(Br)c3oc2=O)c1 | inactive
COc1ccc(C2C3=C(O)CC(C)(C)CC3=Nc3c2c(=O)n(C)c(=O)n3C)cc1OC (stereo not given) | inactive
O=C(Nc1ccc2nc3n(c(=O)c2c1)CCCC3)c1cc([N+](=O)[O-])ccc1F | 22.4 µM (active)
O=C1N[C@@H](Cc2c[nH]c3ccccc23)COC(=O)[C@@H](Cc2ccc(F)cc2)C/C=C\C[C@H]1CC(=O)N(CCO)Cc1ccccc1 | 35.5 µM (active)
Cc1cc(C)nc(N(C#N)Cc2ccc(Cl)cc2)n1 | inactive
c1ccc2cc3c(NCCN4CCOCC4)ccnc3cc2c1 | inactive
CN(C)C(=O)CCc1ccc2c3c([nH]c2c1)[C@]1(CCC2CCCC2)[C@@H](C(=O)N2CCOCC2)C[C@H](CC(=O)NCCC2=CCCCC2)C(=O)N1CC3 | 35.5 µM (active)
COc1ccc(OC(F)(F)F)cc1CC1(C)C(=O)Nc2ccc(-c3ccsc3)cc21 (stereo not given) | 39.8 µM (active)
O=c1oc2cc(O)ccc2cc1S(=O)(=O)c1ccccc1 | inactive
CCOc1ccc(Nc2nc3c(C)cccc3cc2C#N)cc1 | inactive
CC(C)c1cc(NCCOCCO)n2c(nc3ccccc32)c1C#N | inactive
CC(=O)c1cccc(NC(=O)c2ccccc2-c2ccccc2C(=O)O)c1 | inactive
Cc1ccc(C(=O)CSc2nnc(C3CC3)n2C2CC2)s1 | inactive
N#Cc1sc2nc(-c3cccs3)cc(-c3ccccc3)c2c1N | inactive
O=C(Nc1ccc(C(F)(F)F)cc1)c1cc(S(=O)(=O)NC2CCCCCC2)ccc1F | 35.5 µM (active)
COCCCn1c(=N)c(C(=O)NCC2CCCO2)cc2c(=O)n3ccccc3nc21 (stereo not given) | inactive
CC1=CC(=C(C#N)c2nc3ccccc3s2)C=C(C)N1c1ccc(F)cc1F | inactive

SMILES | Potency
NC(=O)c1ccc(NC(=O)COC(=O)c2c3c(nc4ccccc24)/C(=C\c2ccc4c(c2)OCO4)CCC3)cc1 | inactive
COc1cc2c(cc1OC)C(c1ccc(-c3ccccc3Cl)o1)=NCC2 | 39.8 µM (active)
Cc1c(C(=O)/C=C/N(C)C)nnn1-c1ccc(Cl)cc1C#N | inactive
Cc1csc(N/N=C/c2ccccn2)n1 | 28.2 µM (active)
CCn1c(SC(C)C(=O)Nc2nnc(C)s2)nnc1-c1ccco1 (stereo not given) | inactive
COc1cc(NS(=O)(=O)c2ccc(N/C=C\C(=O)c3ccc(F)cc3)cc2)nc(OC)n1 | inactive
CCOC(=O)c1cc2c(=O)n3ccccc3nc2n(CCOC)/c1=N\C(=O)C(C)(C)C | inactive
CCOC(=O)CCc1c(C)c2ccc3c(c2oc1=O)CN(CCCO)CO3 | inactive
NNC(=O)c1oc2nc(-c3ccco3)cc(-c3ccco3)c2c1N | inactive
CCOC(=O)/C(=C\C=C1/Sc2cc(OCC)c(OCC)cc2N1CC)C(C)=O | inactive
COC(=O)c1cc(-c2ccc(Br)cc2)c2c(=O)n(C)c(=O)n(C)c2n1 | inactive
NNC(=O)c1cccc(Cn2cc(Br)c([N+](=O)[O-])n2)c1 | inactive
Cc1ccc(C(C)C)c(OCC(=O)Nc2ccc3c(c2)nc(CCN2CCCCC2)n3C)c1 | 39.8 µM (active)
COCCCn1c(C(=O)NC2CCCCC2)cc2c(=O)n3cccc(C)c3nc21 | inactive
S=C(c1ccc(-c2ccc(Br)cc2)o1)N1CCOCC1 | inactive
CC(C)C[C@H](NC(=O)c1[nH]cnc1C(=O)N[C@@H](C)c1ccccc1)C(=O)OCc1ccccc1 | 35.5 µM (active)
CCOC(CN=c1nc(N(C)C)ss1)OCC | 29.9 µM (active)
Cc1sc2ncn(CC(=O)NCC3COc4ccccc4O3)c(=O)c2c1S(=O)(=O)N1CCCCC1 (stereo not given) | inactive
[O-][n+]1c(-c2ccccc2)c(O)nc2ccccc21 | inactive
CN[C@H]1C[C@H]2c3[nH]c4ccc(-c5cccc(C)c5)cc4c3CCN2C[C@H]1[C@H](C)O | 39.8 µM (active)
CCOC(=O)C1=C(C)N=c2sc(=Cc3ccc(OCC(=O)O)cc3)c(=O)n2C1c1ccc(SC)cc1 (stereo not given) | inactive
O=C(NCc1ccc(S(=O)(=O)Nc2ccccc2Cl)s1)c1ccccc1 | inactive
CC(C)(C)[S+]([O-])N1Cc2cc(C(=O)NCc3ccc4c(c3)OCO4)nc(-c3cccc(-c4cc5ccccc5o4)c3)c2[C@@H]1CCO (stereo not given in full) | 31.6 µM (active)
NS(=O)(=O)c1cccc(NC(=O)CSc2n[nH]c(-c3cccs3)n2)c1 | inactive
COc1ccc(C(=O)/C=C/C(=O)N(Cc2ccccc2OC)C(C(=O)NC2CCCCC2)c2ccncc2)c(O)c1 (stereo not given) | 26.7 µM (active)
